CYP2C9 inh = blocks human cytochrome P450 2C9; 96,000 compounds, 20% hits; AID 777; CYP2C9 Supersomes, luciferin-H conversion, luminescence; P11712; inhibition, % at 5 µM;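 active means blocking of liver enzyme CYP2C9 beyond about 50% at 5 µM, limit read from the data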
Target sequence (P11712 whole entry, looked up): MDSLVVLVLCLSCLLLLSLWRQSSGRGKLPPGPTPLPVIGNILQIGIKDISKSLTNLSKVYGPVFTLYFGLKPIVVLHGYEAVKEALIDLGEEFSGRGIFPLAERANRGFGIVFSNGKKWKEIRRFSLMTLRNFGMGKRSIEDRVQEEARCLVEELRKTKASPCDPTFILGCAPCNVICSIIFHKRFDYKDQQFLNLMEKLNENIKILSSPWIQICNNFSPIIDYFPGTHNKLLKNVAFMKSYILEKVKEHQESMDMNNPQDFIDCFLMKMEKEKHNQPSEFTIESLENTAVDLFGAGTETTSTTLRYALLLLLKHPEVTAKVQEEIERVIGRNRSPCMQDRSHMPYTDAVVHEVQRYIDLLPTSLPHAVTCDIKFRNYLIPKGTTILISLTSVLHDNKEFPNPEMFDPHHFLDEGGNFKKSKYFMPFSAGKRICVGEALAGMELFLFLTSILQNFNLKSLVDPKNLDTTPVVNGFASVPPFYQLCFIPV
CYP2C19 act = cytochrome P450 2C19 (human) activation | P33261 | recombinant CYP2C19, luciferin-H EGE luminescence; hits give high values; 0 = fully inhibited enzyme, 1 = untreated enzyme | activation factor at 5 µM | 96,000 tested, under 10 active | AID 1025;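 active means activation factor of at least 2 at 5 µM in the primary screen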;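 further: 0 = wells with 2.5 mM tranylcypromine and 1 = vehicle-only wells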
PostGolgi ctrl = growth of the yeast control strain, post-Golgi counter-screen; 98,000 compounds, 5% hits; efflux-deficient yeast background strain, growth absorbance A615, 16 h; inhibition, % at 10 µM; AID 738
CYP2C19 inhib = inhibitors of human CYP2C19. P33261. CYP2C19 Supersomes, luciferin-H EGE luminescence, 30 min. inhibition, % at 5 µM. 96,000 compounds, 21% hits;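 active means CYP2C19 inhibition above a set limit at 5 µM in the primary screen, cut at about 50% in these data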;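 further: plate controls were negative control wells for no effect and 2.5 mM tranylcypromine positive control for full effect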
CYP2C9 act = increases human cytochrome P450 2C9 activity; recombinant CYP2C9, luciferin-H conversion, luminescence; hits give high values; factor 1 = untreated enzyme, 0 = blocked; activation factor at 5 µM; 96,000 compounds, 1.4% hits;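 active means activation factor of 2 or more for CYP2C9 at a 5 µM dose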;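 further: 0 = sulfaphenazole-blocked wells and 1 = vehicle-only wells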
PostGolgi yeast = growth inhibition of a yeast mutant, post-Golgi transport screen. post-Golgi transport phenotypic cell assay. inhibition, % at 10 µM. 98,000 compounds, 0.9% hits;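 further: yeast cells grown in 1536-well plates; yeast grown about 18 h at 30C before absorbance read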
* hit, by the source's call; · = no result given. Rows were chosen to be rich in hits. Some 32% of all compounds tested hit in one or more screens of this group. Unless noted, no stated cut-off is given here; in the data, active means inhibition above about 30%; inactive means the rest.

SMILES	CYP2C9 inh	CYP2C19 act	PostGolgi ctrl	CYP2C19 inhib	CYP2C9 act	PostGolgi yeast
O=C(CSc1nc2ccccc2s1)Nc1nccs1	19	0.5	11	53*	0.8	-1
Cc1nnc(Sc2nc3c(c(=O)[nH]c(=O)n3C)n2CCCc2ccccc2)s1	60*	0.7	-5	27	0.4	5
CCS(=O)(=O)NCCCCc1ccccc1	19	0.4	4	60*	0.8	2
CCOc1ccc(S(=O)(=O)NCc2ccc(F)cc2)c2cccnc12	-22	0.5	2	51*	1.2	-2
Cc1ccc(F)cc1NC(=O)c1c(-c2ccccc2)noc1C	13	0.5	15	53*	0.9	-7
Clc1ccc(Cn2c(-c3cccnc3Cl)nc3ccccc32)cc1	65*	0.2	18	82*	0.4	7
N#Cc1c(NC(=O)CSc2nnc(-c3ccco3)n2-c2ccccc2)sc2c1CCC2	30	0.9	15	9	0.7	-8
Clc1ccc(-c2noc(COc3ccccc3)n2)cc1	-8	0.7	·	27	1.1	·
O=S(=O)(c1cccs1)n1cnc2ccccc21	-38	0.9	12	11	1.4	3
CC(=O)Oc1c(Cl)c(N2CCOCC2)c(OC(C)=O)c2ccccc12	26	0.5	9	52*	0.7	15
CCNC(=O)COc1ccc2ccccc2c1	5	0.9	1	14	0.9	6
O=[N+]([O-])c1ccc(Sc2nnnn2-c2ccccc2)c(Cl)c1	68*	0	22	98*	0.3	10
COc1cccc(/C=C/c2ccncc2)c1OC	98*	0	5	99*	0	-5
O=C(Nc1nnc(-c2cccs2)o1)c1ccco1	34	1	7	-4	0.7	2
COc1ccc(-c2nc(C#N)c(N3CCCCCC3)o2)cc1	50*	0.9	20	10	0.5	23
COC1=C(OC)c2ccccc2C(C(=O)O)N/C1=C(/C)Nc1ccncc1 (stereo not drawn)	-11	1	-8	0	1.1	-6
CCOC(=O)N1CCC(n2c(=S)[nH]c3ccccc3c2=O)CC1	81*	0.9	7	14	0.2	-9
COc1ccc2nc(NC(=O)CNS(=O)(=O)c3cccs3)sc2c1	7	0.4	-3	64*	0.9	7
O=S(=O)(NCCc1ccccn1)c1cccs1	-14	0.9	1	8	1.1	-5
O=C(O)c1ccc(SCc2cnc(Cl)s2)cc1	-32	1	6	-1	1.3	-17
COc1ccc(-c2noc(COc3ccc(C)c(C)c3)n2)cc1OC	37	0.3	0	73*	0.6	23
Cc1ccc(SCC(=O)O/N=C(\N)c2ccc([N+](=O)[O-])cc2)cc1	-2	0.9	16	7	1	1
O=C(Cn1ncc2c(=O)oc3ccccc3c21)NCCN1CCN(c2ccccc2F)CC1	35	1	11	4	0.7	3
CCOC(=O)N1CCC(NC(=O)CCN2C(=O)COc3ccccc32)CC1	-23	1	3	3	1.2	0
CN(c1ccccc1C(=O)Nc1ccc(S(=O)(=O)N2CCCC2)cc1)S(C)(=O)=O	64*	0.9	8	8	0.4	-12
SMILES	CYP2C9 inh	CYP2C19 act	PostGolgi ctrl	CYP2C19 inhib	CYP2C9 act	PostGolgi yeast
COc1cc(NC(=O)CN2CCN(S(=O)(=O)c3ccc(C(C)C)cc3)CC2)cc(OC)c1	30	0.3	20	74*	0.7	-3
COC(=O)c1ccccc1NC(=O)C1CCN(C(=O)c2ccc(OC)cc2)CC1	30	0.5	11	50*	0.7	0
c1ccc(Cn2c(-c3cccs3)nc3nc4ccccc4nc32)cc1	10	0.9	21	6	0.9	3
COc1ccc(Nc2ccc3nnc(-c4ccc(Br)cc4)n3n2)cc1	34	1.2	9	-15	0.7	2
O=C(CN(C(=O)CNC(=O)c1cccs1)c1ccc2c(c1)OCCO2)NC1CCCC1	91*	0.8	3	25	0.1	-6
COc1cccc(-c2noc(CCC(=O)NC3CCCCC3)n2)c1	-54	0.9	8	8	1.5	29
O=C(NC(=S)NCCN1CCOCC1)c1cccc(Cl)c1	21	0.6	16	41	0.8	3
O=C(Nc1ccccc1C(=O)NCCN1CCOCC1)c1ccco1	16	0.9	8	12	0.8	4
CCOc1ccccc1C(=O)N1CCN(c2cccc(Cl)c2)CC1	70*	0.3	13	67*	0.3	-1
COc1ccc(C2C(C#N)=C(N)Oc3c2c(C)nn3-c2ccccc2)cc1Cn1nc(C)c([N+](=O)[O-])c1C (stereo not drawn)	85*	0.7	4	31	0.2	-5
COc1cc(C2c3sc(=O)[nH]c3SC3C4CCC(C4)C23)ccc1O (stereo not drawn)	53*	0.5	19	51*	0.5	5
COC(=O)c1c(C)[nH]c(C)c1-c1ccc(C)cc1	38	0.2	16	82*	0.6	0
O=C(NC(C(=O)c1ccccc1)n1cnccc1=O)c1ccccc1 (stereo not drawn)	11	0.9	2	10	0.9	4
O=C(c1ccco1)N(Cc1ccc([N+](=O)[O-])cc1)c1ccc(Cl)cc1	94*	0.7	40*	26	0.1	-1
O=C(c1ccccc1)c1cnc(-c2ccc(Cl)cc2)s1	37	0.7	7	34	0.6	-1
Cn1cccc1Cc1nnc(SCC(=O)NC2CCCCC2)n1CCc1ccccc1	42	0.6	-3	44	0.6	-6
Oc1ccc(Cl)cc1C(C#Cc1ccccc1)N1CCOCC1 (stereo not drawn)	49	0.6	20	37	0.5	-2
COc1ccc2cnn(-c3ccc(C)cc3)c(=O)c2c1OC	65*	0.7	8	28	0.4	-5
O=c1[nH]cnc2c([N+](=O)[O-])cccc12	-12	1.1	32*	-13	1.1	-2
Cc1ccc(CNC(=O)C2CCC(=O)N2CCc2ccccc2)cc1 (stereo not drawn)	-9	0.9	10	10	1.1	3
COC(=O)c1cc(Br)c(=O)n(-c2ccc(OC)cc2)c1	12	0.4	-9	55*	0.9	-1
CCCNc1nc(-c2ccccc2)c(C(=O)OCC)cc1C#N	57*	0.7	19	27	0.4	-9
CCNC(=O)/C(=C/c1ccc2c(c1)OCO2)NC(=O)c1ccc(Br)cc1	26	0.7	5	32	0.7	3
O=C(NCCCN1CCN(c2cccc(Cl)c2)CC1)c1nc(-c2ccncc2)no1	87*	0.3	11	70*	0.1	-1
CCOc1ccc2[nH]c(=O)c(CN(CCO)C(=O)CC)cc2c1	15	1	3	3	0.9	12

Compound activity as filed in PubChem.
